# Results from the supplement of paper PMC8728848.
# The entries come from a sample that favours the strongest signals as a whole.
# Key:
# Assay in all cases: glycan array binding signal (z-score within array); higher = stronger binding
# Conditions in all cases: glycan notation: IUPAC condensed, linker removed
# [1] = molecular target: Fuc(a1-2)Gal(b1-3)GlcNAc(b1-3)Gal(b1-4)Glc
# Method in brief: (§1)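 From the Consortium for Functional Glycomics database, 3228 arrays were curated, keeping only those whose protein sequence was available. Binding is given as a within-array Z-score averaged across arrays sharing a protein sequence and across linkers. Negative Z-scores can be read as non-binding.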
# [2] = molecular target: Fuc(a1-2)Gal(b1-3)GlcNAc(b1-3)[Gal(b1-4)GlcNAc(b1-6)]Gal(b1-4)Glc
# Method in brief: as §1
# [3] = molecular target: Fuc(a1-2)Gal(b1-3)[Fuc(a1-4)]GlcNAc(b1-2)Man(a1-3)[Fuc(a1-2)Gal(b1-3)[Fuc(a1-4)]GlcNAc(b1-2)Man(a1-6)]Man(b1-4)GlcNAc(b1-4)GlcNAc
# Method in brief: as §1
# Fuc(a1-2)Gal(b1-4)Glc6S = molecular target: Fuc(a1-2)Gal(b1-4)Glc6S
# Method in brief: as §1
# [4] = molecular target: Fuc(a1-2)Gal(b1-4)[Fuc(a1-3)]GlcNAc(b1-2)Man(a1-3)[Fuc(a1-2)Gal(b1-4)[Fuc(a1-3)]GlcNAc(b1-2)Man(a1-6)]Man(b1-4)GlcNAc(b1-4)GlcNAc
# Method in brief: as §1
# [5] = molecular target: Fuc(a1-2)Gal(b1-4)[Fuc(a1-3)]GlcNAc(b1-2)[Fuc(a1-2)Gal(b1-4)[Fuc(a1-3)]GlcNAc(b1-4)]Man(a1-3)[Fuc(a1-2)Gal(b1-4)[Fuc(a1-3)]GlcNAc(b1-2)Man(a1-6)]Man(b1-4)GlcNAc(b1-4)GlcNAc
# Method in brief: as §1
# [6] = molecular target: Fuc(a1-2)[Gal(a1-3)]Gal(b1-3)GlcNAc(b1-2)Man(a1-3)[Fuc(a1-2)[Gal(a1-3)]Gal(b1-3)GlcNAc(b1-2)Man(a1-6)]Man(b1-4)GlcNAc(b1-4)[Fuc(a1-6)]GlcNAc
# Method in brief: as §1
# [7] = molecular target: Fuc(a1-2)[GalNAc(a1-3)]Gal
# Method in brief: as §1
# [8] = molecular target: Gal(a1-3)Gal(b1-4)GlcNAc(b1-3)GalNAc
# Method in brief: as §1
# [9] = molecular target: Gal(b1-3)GalNAc(b1-3)Gal(a1-4)Gal(b1-4)Glc
# Method in brief: as §1
# [10] = molecular target: Gal(b1-3)GalNAc(b1-4)[Neu5Ac(a2-3)]Gal(b1-4)Glc
# Method in brief: as §1
# [11] = molecular target: Gal(b1-3)GlcNAc(b1-3)Gal(b1-4)GlcNAc(b1-6)[Gal(b1-3)GlcNAc(b1-3)]Gal(b1-4)Glc
# Method in brief: as §1
# [12] = molecular target: Gal(b1-3)GlcNAc(b1-6)Gal(b1-4)GlcNAc
# Method in brief: as §1
# [13] = molecular target: Gal(b1-3)[Neu5Ac(b2-6)]GalNAc
# Method in brief: as §1
# Gal(b1-4)GlcNAc = molecular target: Gal(b1-4)GlcNAc
# Method in brief: as §1
# Gal3S(b1-4)Glc6S = molecular target: Gal3S(b1-4)Glc6S
# Method in brief: as §1
# Gal6S(b1-3)GlcNAc6S = molecular target: Gal6S(b1-3)GlcNAc6S
# Method in brief: as §1
# GlcA(b1-3)GlcNAc = molecular target: GlcA(b1-3)GlcNAc
# Method in brief: as §1
# [14] = molecular target: GlcNAc(a1-4)Gal(b1-4)GlcNAc(b1-3)Gal(b1-4)GlcNAc
# Method in brief: as §1
# [15] = molecular target: GlcNAc(b1-2)Gal(b1-3)GalNAc
# Method in brief: as §1
# [16] = molecular target: GlcNAc(b1-3)Gal(b1-3)GalNAc
# Method in brief: as §1
# [17] = molecular target: GlcNAc(b1-3)Gal(b1-4)GlcNAc
# Method in brief: as §1
# [18] = molecular target: Man(a1-2)Man(a1-6)[Man(a1-3)]Man(a1-6)[Man(a1-2)Man(a1-2)Man(a1-3)]Man(b1-4)GlcNAc(b1-4)GlcNAc
# Method in brief: as §1
# Neu5Ac(a2-3)Gal = molecular target: Neu5Ac(a2-3)Gal
# Method in brief: as §1
# [19] = molecular target: Neu5Ac(a2-3)Gal(b1-3)GalNAc(b1-4)[Neu5Ac(a2-3)]Gal(b1-4)Glc
# Method in brief: as §1
# [20] = molecular target: Neu5Ac(a2-3)Gal(b1-3)[Fuc(a1-4)]GlcNAc(b1-3)Gal(b1-3)[Fuc(a1-4)]GlcNAc
# Method in brief: as §1
# [21] = molecular target: Neu5Ac(a2-3)Gal(b1-4)GlcNAc(b1-3)Gal
# Method in brief: as §1
# [22] = molecular target: Neu5Ac(a2-3)Gal(b1-4)GlcNAc(b1-6)[Gal(b1-3)]GalNAc
# Method in brief: as §1
# [23] = molecular target: Neu5Ac(a2-3)Gal(b1-4)[Fuc(a1-3)]GlcNAc(b1-3)Gal(b1-4)GlcNAc
# Method in brief: as §1
# [24] = molecular target: Neu5Ac(a2-6)Gal(b1-4)GlcNAc(b1-2)Man(a1-3)[Neu5Ac(a2-6)Gal(b1-4)GlcNAc(b1-2)Man(a1-6)]Man(b1-4)GlcNAc(b1-4)GlcNAc
# Method in brief: as §1
# [25] = molecular target: Neu5Ac(a2-8)Neu5Ac(a2-3)Gal(b1-3)GalNAc(b1-4)[Neu5Ac(a2-8)Neu5Ac(a2-3)]Gal(b1-4)Glc
# Method in brief: as §1
# Neu5Ac(b2-6)GalNAc = molecular target: Neu5Ac(b2-6)GalNAc
# Method in brief: as §1
# [26] = molecular target: Neu5Gc(a2-3)Gal(b1-3)GlcNAc
# Method in brief: as §1
# [27] = molecular target: Neu5Gc(a2-3)Gal(b1-4)GlcNAc
# Method in brief: as §1
# [28] = molecular target: Neu5Gc(b2-6)Gal(b1-4)GlcNAc
# Method in brief: as §1
binder,measurement,setting,value
"MFG-E8 (Homo sapiens), Q08431 (protein) MPRPRLLAALCGALLCAPSLLVALDICSKNPCHNGGLCEEISQEVRGDVFPSYTCTCLKGYAGNHCETKCVEPLGLENGNIANSQIAASSVRVTFLGLQHWVPELARLNRAGMVNAWTPSSNDDNPWIQVNLLRRMWVTGVVTQGASRLASHEYLKAFKVAYSLNGHEFDFIHDVNKKHKEFVGNWNKNAVHVNLFETPVEAQYVRLYPTSCHTACTLRFELLGCELNGCANPLGLKNNSIPDKQITASSSYKTWGLHLFSWNPSYARLDKQGNFNAWVAGSYGNDQWLQVDLGSSKEVTGIITQGARNFGSVQFVASYKVAYSNDSANWTEYQDPRTGSSKIFPGNWDNHSHKKNLFETPILARYVRILPVAWHNRIALRLELLGC",glycan array binding signal (z-score),[1],-0.126
same,glycan array binding signal (z-score),[2],-0.539
same,glycan array binding signal (z-score),[3],2.2
same,glycan array binding signal (z-score),Fuc(a1-2)Gal(b1-4)Glc6S,-0.507
same,glycan array binding signal (z-score),[4],2.88
same,glycan array binding signal (z-score),[5],2.94
same,glycan array binding signal (z-score),[6],-0.115
same,glycan array binding signal (z-score),[7],-0.746
same,glycan array binding signal (z-score),[8],-0.233
same,glycan array binding signal (z-score),[9],-0.572
same,glycan array binding signal (z-score),[10],-0.7
same,glycan array binding signal (z-score),[11],2.38
same,glycan array binding signal (z-score),[12],-0.672
same,glycan array binding signal (z-score),[13],0.07
same,glycan array binding signal (z-score),Gal(b1-4)GlcNAc,-0.753
same,glycan array binding signal (z-score),Gal3S(b1-4)Glc6S,6.38
same,glycan array binding signal (z-score),Gal6S(b1-3)GlcNAc6S,3.63
same,glycan array binding signal (z-score),GlcA(b1-3)GlcNAc,0.43
same,glycan array binding signal (z-score),[14],3.21
same,glycan array binding signal (z-score),[15],-0.68
same,glycan array binding signal (z-score),[16],0.268
same,glycan array binding signal (z-score),[17],-0.62
same,glycan array binding signal (z-score),[18],2.16
same,glycan array binding signal (z-score),Neu5Ac(a2-3)Gal,-0.156
same,glycan array binding signal (z-score),[19],1.61
same,glycan array binding signal (z-score),[20],1.24
same,glycan array binding signal (z-score),[21],0.052
same,glycan array binding signal (z-score),[22],-0.167
same,glycan array binding signal (z-score),[23],-0.126
same,glycan array binding signal (z-score),[24],1.09
same,glycan array binding signal (z-score),[25],-0.776
same,glycan array binding signal (z-score),Neu5Ac(b2-6)GalNAc,1.84
same,glycan array binding signal (z-score),[26],-0.636
same,glycan array binding signal (z-score),[27],1
same,glycan array binding signal (z-score),[28],-0.408
